Bioassay records: PubChem BioAssay, National Center for Advancing Translational Sciences (NCATS)
Most compounds without a hit are left out; they make up all but 4.8% or so of the library.
ATXN2 expr inh: inhibitors of ATXN2 expression. HEK-293 ATXN2-luciferase reporter, luminescence, 24 h. Potency, µM (top dose mostly 57 µM), for the others: top-dose activity change, negative = inhibition, hits mostly inhibitors. 360,000 tested, 0.72% active; note: potency is the fitted concentration of half-maximal effect; % is set by controls: 0 for no effect and ±100 for the full control effect; nearly all actives have a fitted effect of over 55% in size
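ATXN2-luciferase reporter cells (luciferase flanked by upstream and downstream ATXN2 gene portions) were treated 24 h at 37 °C with compounds at up to 57 uM. SteadyGlo luminescence gave expression; GF-AFC fluorescence gave viability.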
USP2a block: blocks human ubiquitin-specific protease USP2a; O75604; USP2 core, Ub-CHOP2 coupled fluorogenic reporter, 485/531; Potency, µM (highest dose often 38.3 µM), inactives show top-dose activity change, negative = inhibition, actives largely listed as inhibitors; 330,000 tested, 0.01% active; AID 463254;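 note: potency is the fitted concentration of half-maximal effect; plate controls were DMSO wells for no effect and full inhibition by NEM control for full effect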
Target sequence (O75604 whole entry, looked up): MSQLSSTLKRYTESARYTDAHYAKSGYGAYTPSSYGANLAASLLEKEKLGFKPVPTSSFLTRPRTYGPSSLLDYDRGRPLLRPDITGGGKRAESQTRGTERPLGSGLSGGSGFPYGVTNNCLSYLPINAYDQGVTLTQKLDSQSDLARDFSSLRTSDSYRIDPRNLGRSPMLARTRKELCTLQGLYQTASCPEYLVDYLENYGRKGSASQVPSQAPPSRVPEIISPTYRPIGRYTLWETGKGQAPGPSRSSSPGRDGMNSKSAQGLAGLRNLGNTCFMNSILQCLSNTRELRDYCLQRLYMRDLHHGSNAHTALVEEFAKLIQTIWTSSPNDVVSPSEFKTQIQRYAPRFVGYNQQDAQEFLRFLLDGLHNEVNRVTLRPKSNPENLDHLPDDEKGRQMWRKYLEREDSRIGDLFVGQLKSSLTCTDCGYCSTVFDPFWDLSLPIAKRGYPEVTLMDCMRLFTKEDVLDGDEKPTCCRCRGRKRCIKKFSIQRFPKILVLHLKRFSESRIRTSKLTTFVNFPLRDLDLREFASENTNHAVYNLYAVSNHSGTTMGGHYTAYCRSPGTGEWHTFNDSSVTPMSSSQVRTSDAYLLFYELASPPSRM
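Cell-free coupled assay: 10nM USP2 core preincubated 30min RT with compound in Tris-HCl pH 8.0/CaCl2/CHAPS buffer, then 25nM Ub-CHOP2 and 25nM reporter substrate; fluorescence (Ex 485/Em 531) read after 60min RT, normalized to NEM inhibition, concentration-response curves fitted.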
IL-1B inflam inh: inhibitors of inflammasome signaling (IL-1 beta secretion); THP-1 LPS/ATP IL-1B secretion, AlphaLISA, 16 h; stronger effect = lower value; activity change, % at 57.5 µM; 360,000 tested, 4.7% active; AID 743279; in the data active = activity change below about -50%; inconclusive = mostly about -30% to -49%; note: % is set by controls: 0 for no effect and ±100 for the full control effect
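THP-1 cells pretreated 1 hr with compounds (up to 57.5 uM final), then stimulated with LPS (250 ng/mL final) plus ATP (1.25 mM final); secreted IL-1B measured by AlphaLISA after 16 hr, decreased signal indicating inhibition.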
ATXN viability: reduces viability in counter-screen for ATXN expression inhibitors; AID 651635; S2 cells (HEK-293 line with an ATXN2-luciferase reporter) viability, CellTiter-Fluor protease fluorescence, 24 h; Potency, µM (doses to about 56.7 µM), usual class: cytotoxic; 400,000 tested, 0.49% active; note: potency is the fitted concentration of half-maximal effect; nearly all actives have a fitted effect of over 40% in size
USP1-UAF1 inh: USP1/UAF1 (human) deubiquitinase inhibition | O94782 | recombinant USP1/UAF1, Ub-Rhodamine cleavage fluorescence | Potency, µM (series often up to 57.1 µM), for inactives: at the highest dose activity change, negative = inhibition, most hits filed as inhibitors | 390,000 tested, 0.23% active; note: potency is the fitted concentration of half-maximal effect; % is set by controls: 0 for no effect and ±100 for the full control effect; nearly all actives have a fitted effect of over 60% in size
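Step one: compound is pinned into 1nM USP1/UAF1 in HEPES pH 7.8 buffer with TCEP. Step two: 15 min room-temperature incubation. Step three: Ub-Rho (150nM final) starts cleavage, tracked by fluorescence over six one-minute reads.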
* marks the source's active call; other numbers are inactive results; i = inactive; ? = inconclusive; . = no result shown; [ ] = dose if it differs, or a comment. Unless noted, calls come from the whole dose curve; as a rule, active = well fitted curve in the direction sought with a large enough effect; inconclusive = small, poorly fitted or top-dose-only effect, or another doubt; inactive = no such curve, though single readings can be large; an effect the other way counts as inactive or inconclusive.

SMILES | ATXN2 expr inh | USP2a block | IL-1B inflam inh | ATXN viability | USP1-UAF1 inh
Cc1cc(C)c(Cn2c3ccccc3c3cnn(CC(=O)NCCCc4ccccc4)c(=O)c32)c(C)c1 | -2.4% | . | . | i | -9.9%
C/C(=N\NC(=O)c1ccc(Cl)c(Cl)c1)c1ccc(Br)s1 | ? | -0.9% | 6.4 | i | -8.7%
NC(=O)CN1C(=O)C(O)(CC(=O)/C=C\C=C\c2ccccc2)c2ccccc21 (centres undefined) | 11.5% | 3.3% | -85.6* | i | 0.6%
O=C(O)CSc1c2c(nc3cc(C(=O)Nc4ccc(F)c(Cl)c4)ccc13)CCC2 | 5.1% | . | . | i | -7.3%
CC1CCCCN1C(=O)CSc1nc(C2CC2)nc2ccccc12 (centres undefined) | -31.9% | -1.3% | -76.5* | i | -13.4%
CCN(Cc1ccccc1)c1ccc(/C=N/N=C(N)N)cc1 | ? | -1.0% | -99.7* | ? | -4.4%
N#Cc1cc(NC(=O)Nc2nnc(-c3ccncc3)s2)ccc1-c1cn[nH]c1 | 4.9% | . | . | . | .
Cc1ccc(C(NC(=O)NCCCN2CCOCC2)=C(Cl)Cl)cc1F | -11.9% | -0.2% | -51.2* | i | -16.4%
O=C(CCNC(=O)N1CC(=O)Nc2ccccc21)NCc1ccccc1 | . | . | 15.9 | i | -23.6%
Cn1c(=O)c2c(SCC(=O)NCc3ccco3)nc(-c3ccccc3)nc2n(C)c1=O | 0.7% | . | . | i | -11.0%
CC(C)C[C@H](NC(=O)c1nc[nH]c1C(=O)NC(c1ccccc1)c1ccccc1)C(=O)OC(C)(C)C | ? | -5.6% | -68.8* | ? | -15.1%
Cc1ccc2c(c1)C1CN(C)CCC1N2S(=O)(=O)c1ccccc1F (centres undefined) | -14.5% | -5.2% | -50.7* | i | -8.7%
CC(=O)c1ccsc1-c1c(C)cc2oc(=O)cc(-c3ccccc3)c2c1C | -22.4% | -1.2% | 1.7 | ? | -28.2%
C=CCC(CC=C)(CNC(=O)C(=O)Nc1ccc(C(=O)OCC)cc1)c1ccccc1 | . | . | . | . | -26.1%
O=c1c(N=Nc2ccc(O)cc2)c(-c2ccccc2)[nH]n1-c1ccc([N+](=O)[O-])cc1 | -17.6% | -4.1% | -21.8 | ? | -13.9%
COC(=O)c1cc2oc(C)cc2n1CC(=O)Nc1cc(Cl)ccc1OC | 9.6% | . | . | i | -17.2%
CC(=NNC(=S)N(Cc1ccccn1)Cc1ccccn1)c1cnccn1 | 1.26µM* | . | 104.4 | ? | -16.1%
CCS(=O)(=O)c1ncc(Cl)c(C(=O)Nc2ccc(S(=O)(=O)N(C)c3ccccc3)cc2)n1 | 20µM* | 0.0% | -103.5* | 20µM* | -10.1%
CCOC(=O)N1CCN(C(=O)C[C@@H]2C[C@@]3(C(=O)OCC)CCC=C3N(Cc3ccc4c(c3)OCO4)C2=O)CC1 | 7.4% | . | 6.1 | i | .
CC(C)n1cnc2c(NCCCCCCNC(=O)OC(C)(C)C)nc(NCCO)nc21 | 13.7µM* | . | . | . | .
NC(=O)c1ccsc1NC(=O)CSc1nncs1 | 1.2% | 0.7% | 9.6 | i | -7.1%
O=C(CC1C(=O)NCCN1Cc1ccc(-c2ccccc2)cc1)NCC1CC1 (centres undefined) | 13.7%[11.3 µM] | 0.6% | -54.4* | i | -3.2%
O=C(Cc1nc2ccccc2[nH]c1=O)c1ccccc1 | 129.7% | 7.1% | -71.7* | . | 31.6µM*
NC(Cc1ccc(F)cc1)c1csc(Nc2nccc(C(F)(F)F)n2)n1 (centres undefined) | -20.3% | . | -59.4* | . | .
O=C(CC1OC(=O)c2ccccc21)Nc1ccc(Cl)c(S(=O)(=O)N2CCCCC2)c1 (centres undefined) | -5.3% | -1.3% | -4.2 | i | -14.6%
SMILES | ATXN2 expr inh | USP2a block | IL-1B inflam inh | ATXN viability | USP1-UAF1 inh
Cc1cccc2sc(N(CCN3CCOCC3)C(=O)CCS(=O)(=O)c3ccccc3)nc12 | ? | 0.8% | -98.0* | . | -6.2%
Nc1cc(N)c(OCC(F)(F)F)cc1OCC(F)(F)F | 1.1% | 5.3% | -5.2 | i | 25.1µM*
CC(=O)Nc1cccc(NC(=O)CN2C(=O)CCSc3ccccc32)c1 | 4.4% | . | . | i | -22.9%
Cc1ccc(NS(=O)(=O)c2coc(C(N)=O)c2)cc1F | -0.2% | 0.0% | 39.1 | i | -16.3%
CC(C)CC[n+]1ccccc1/C=C/c1ccc(N(C)C)cc1 | ? | 8.1% | -95.5* | ? | -21.5%
CCCCN(CC)CCNC(=O)c1cc2c(=O)[nH]c3ccc(C)cc3c2s1 | -14.4% | 0.0% | -99.7* | i | 0.6%
Cn1cc(CNC2CCN(c3cccc(NC(=O)c4cccnc4)c3)CC2)cn1 | . | . | . | i | .
COc1ccc(S(=O)(=O)N2c3ccc(Cl)cc3[C@@](O)(c3ccccc3Cl)[C@H]2C(=O)N2CCC[C@@H]2C(N)=O)cc1OC | 7.1% | . | . | i | .
Cc1ccc(NC2=C(Cl)C(=O)OC2OC(=O)c2ccc(C)cc2)cc1 (centres undefined) | -0.5% | -0.1% | -101.5* | i | -2.4%
CSC1=NC(C)(C)C=C(/C=C/c2ccc(Cl)cc2)N1 | ? | 8.2% | -101.1* | ? | -12.0%
CN(C)CCN=Cc1c(O)n(Cc2ccc3c(c2)OCO3)c(=O)c2ccccc12 | -12.9% | 1.0% | -53.4* | . | -0.8%
COc1ccc(N(C)S(=O)(=O)c2cccc(C(=O)NC3CCC(C)CC3)c2)cc1 (centres undefined) | -2.9% | 0.7% | ? | i | ?
Cc1ccc(CCNC(=O)C2CCN(S(=O)(=O)c3ccc4c(c3)NC(=O)C(C)S4)CC2)cc1 (centres undefined) | ? | -1.6% | -68.5* | ? | -12.7%
COc1ccc(Nc2oc(COc3ccccc3OC)nc2C#N)cc1 | 10µM* | 2.6% | -5.7 | i | -21.3%
CCCCC(=O)NC(c1ccc(Cl)cc1)c1ccc2cccnc2c1O (centres undefined) | 7.94µM* | . | 156.0 | i | -14.7%
CCc1ccc(/C=C2/Sc3ccccc3N(CC(=O)NCCCN3CCOCC3)C2=O)cc1 | . | -16.8% | -65.2* | ? | -17.4%
Cn1c(SCC(=O)N/N=C/c2ccc([N+](=O)[O-])s2)nnc1-c1ccccc1 | ? | -1.2% | -97.7* | ? | -1.6%
COc1ccc(C(=O)c2ccccc2)c(O)c1 | 13.7% | 4.0% | -16.6 | i | -12.3%
Cc1ccccc1NC(=O)OCc1cccnc1Oc1ccc(Cl)cc1 | -23.1%[11.3 µM] | -2.5% | -79.4* | i | -16.2%
Cc1ccc(C)c(NC(=O)CN2CCCN(Cc3cccc(Cl)c3)S2(=O)=O)c1 | . | . | . | . | -3.4%
CCCN(CCC)CC(O)Cn1cc(/C=C/C(=O)c2cccs2)c2ccccc21 (centres undefined) | -5.0% | 7.5% | -103.6* | i | -23.5%
Cn1cnc([N+](=O)[O-])c1S(=O)(=O)c1cccc(Cl)c1 | ? | 0.7% | ? | . | -9.2%
